# Data from the supplement of paper PMC11732987, “Enantioselective OTUD7B fragment discovery through chemoproteomics screening and high-throughput optimisation” (Communications Chemistry, 2025).
# A number with no mark means an inactive call.
# Assays:
# Test in all cases: log2 ratio of Biotin-Ahx-Ub-VS probe labelling (fragment/DMSO); higher = less target engagement (more negative = stronger competition), active = hit call of the paper (q ≤ 0.05, log2 ratio ≤ -1)
# Details in all cases: compound concentration: 200 uM; treatment time: 3 h
# OTUD6B = biological target: T1, OTUD6B (UniProt Q8N6M0)
# T1 sequence (whole entry): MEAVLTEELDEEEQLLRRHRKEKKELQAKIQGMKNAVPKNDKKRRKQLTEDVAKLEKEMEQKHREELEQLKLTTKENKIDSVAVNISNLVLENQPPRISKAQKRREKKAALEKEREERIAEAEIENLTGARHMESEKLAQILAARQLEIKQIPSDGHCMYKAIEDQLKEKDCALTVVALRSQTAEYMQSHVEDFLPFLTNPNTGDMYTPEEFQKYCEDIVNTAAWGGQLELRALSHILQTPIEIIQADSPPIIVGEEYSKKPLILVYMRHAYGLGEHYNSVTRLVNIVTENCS
# Summary of the method: (§1)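 Labelled DUBs from HEK293T lysate were NeutrAvidin-enriched, digested with LysC and trypsin, and run by diaPASEF LC-MS/MS. Before that, each 495 µg sample in Tris/CHAPS/IGEPAL buffer with protease inhibitors was treated in triplicate with fragment at 200 µM or vehicle for 3 h, then with Biotin-Ahx-Ub-VS at 0.5 µM final for 1 h. Values are average log2 ratios of fragment over vehicle by unpaired t-test, based on global-median-normalised Spectronaut label-free quantities from proteins with ≥2 unique peptides.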
# OTUD7B = biological target: T2, OTUD7B (UniProt Q6GQQ9)
# T2 sequence (whole entry): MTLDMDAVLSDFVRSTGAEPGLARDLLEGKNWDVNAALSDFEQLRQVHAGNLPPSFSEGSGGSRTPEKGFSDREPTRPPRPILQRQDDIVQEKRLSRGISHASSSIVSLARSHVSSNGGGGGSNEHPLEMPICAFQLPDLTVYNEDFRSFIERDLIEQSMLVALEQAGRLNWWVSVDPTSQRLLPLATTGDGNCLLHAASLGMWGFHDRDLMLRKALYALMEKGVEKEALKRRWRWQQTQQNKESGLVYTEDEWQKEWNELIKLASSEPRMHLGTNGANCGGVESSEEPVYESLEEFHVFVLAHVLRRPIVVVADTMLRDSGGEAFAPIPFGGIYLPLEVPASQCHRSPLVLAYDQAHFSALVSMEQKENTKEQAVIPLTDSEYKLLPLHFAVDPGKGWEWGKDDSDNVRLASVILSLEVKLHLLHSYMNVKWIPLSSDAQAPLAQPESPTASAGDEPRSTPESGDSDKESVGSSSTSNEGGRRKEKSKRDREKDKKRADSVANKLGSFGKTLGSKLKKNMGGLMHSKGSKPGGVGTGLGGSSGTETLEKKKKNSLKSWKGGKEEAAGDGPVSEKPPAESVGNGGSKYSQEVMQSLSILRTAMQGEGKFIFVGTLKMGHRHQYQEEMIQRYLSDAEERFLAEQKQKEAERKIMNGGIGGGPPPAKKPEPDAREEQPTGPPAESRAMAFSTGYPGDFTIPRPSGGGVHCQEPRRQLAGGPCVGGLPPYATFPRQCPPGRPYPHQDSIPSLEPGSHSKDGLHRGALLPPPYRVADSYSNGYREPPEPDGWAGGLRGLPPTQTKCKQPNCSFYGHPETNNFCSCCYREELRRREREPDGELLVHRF
# Summary of the method: as §1
# PRPF8 = PRPF8 (UniProt Q6P2Q9)
# Summary of the method: as §1
# PSMD7 = biological target: T3, PSMD7 (UniProt P51665)
# T3 sequence (whole entry): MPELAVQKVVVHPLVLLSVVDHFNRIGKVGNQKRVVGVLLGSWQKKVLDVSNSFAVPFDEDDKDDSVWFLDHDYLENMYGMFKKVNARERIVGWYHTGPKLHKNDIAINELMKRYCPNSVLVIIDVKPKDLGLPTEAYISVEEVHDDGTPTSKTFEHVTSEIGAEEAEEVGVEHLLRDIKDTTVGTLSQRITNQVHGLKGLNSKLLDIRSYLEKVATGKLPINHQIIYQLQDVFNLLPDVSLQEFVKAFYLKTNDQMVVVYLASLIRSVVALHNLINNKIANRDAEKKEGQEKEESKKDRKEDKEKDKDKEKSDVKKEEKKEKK
# Summary of the method: as §1
# UCHL1 = UCHL1 (UniProt P09936)
# Summary of the method: as §1
# UCHL3 = biological target: T4, UCHL3 (UniProt P15374)
# T4 sequence (whole entry): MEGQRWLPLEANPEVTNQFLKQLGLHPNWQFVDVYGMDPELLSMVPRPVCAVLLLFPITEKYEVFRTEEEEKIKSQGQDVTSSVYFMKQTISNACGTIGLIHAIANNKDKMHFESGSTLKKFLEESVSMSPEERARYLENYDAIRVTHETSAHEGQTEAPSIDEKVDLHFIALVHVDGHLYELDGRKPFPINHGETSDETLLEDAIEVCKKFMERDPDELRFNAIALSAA
# Summary of the method: as §1
# UCHL5 = biological target: T5, UCHL5 (UniProt Q9Y5K5)
# T5 sequence (whole entry): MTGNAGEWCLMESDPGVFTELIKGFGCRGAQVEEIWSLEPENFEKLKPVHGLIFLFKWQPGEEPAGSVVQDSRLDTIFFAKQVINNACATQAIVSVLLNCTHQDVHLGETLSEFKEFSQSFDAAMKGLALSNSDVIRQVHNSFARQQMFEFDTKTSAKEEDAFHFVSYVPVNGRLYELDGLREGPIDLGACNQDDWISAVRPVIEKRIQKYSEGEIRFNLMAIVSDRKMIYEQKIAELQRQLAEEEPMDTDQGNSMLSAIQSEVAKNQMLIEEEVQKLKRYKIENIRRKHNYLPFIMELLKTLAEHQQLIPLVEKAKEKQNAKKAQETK
# Summary of the method: as §1
# USP10 = USP10 (UniProt Q14694)
# Summary of the method: as §1
# USP15 = biological target: T6, USP15 (UniProt Q9Y4E8)
# T6 sequence (whole entry): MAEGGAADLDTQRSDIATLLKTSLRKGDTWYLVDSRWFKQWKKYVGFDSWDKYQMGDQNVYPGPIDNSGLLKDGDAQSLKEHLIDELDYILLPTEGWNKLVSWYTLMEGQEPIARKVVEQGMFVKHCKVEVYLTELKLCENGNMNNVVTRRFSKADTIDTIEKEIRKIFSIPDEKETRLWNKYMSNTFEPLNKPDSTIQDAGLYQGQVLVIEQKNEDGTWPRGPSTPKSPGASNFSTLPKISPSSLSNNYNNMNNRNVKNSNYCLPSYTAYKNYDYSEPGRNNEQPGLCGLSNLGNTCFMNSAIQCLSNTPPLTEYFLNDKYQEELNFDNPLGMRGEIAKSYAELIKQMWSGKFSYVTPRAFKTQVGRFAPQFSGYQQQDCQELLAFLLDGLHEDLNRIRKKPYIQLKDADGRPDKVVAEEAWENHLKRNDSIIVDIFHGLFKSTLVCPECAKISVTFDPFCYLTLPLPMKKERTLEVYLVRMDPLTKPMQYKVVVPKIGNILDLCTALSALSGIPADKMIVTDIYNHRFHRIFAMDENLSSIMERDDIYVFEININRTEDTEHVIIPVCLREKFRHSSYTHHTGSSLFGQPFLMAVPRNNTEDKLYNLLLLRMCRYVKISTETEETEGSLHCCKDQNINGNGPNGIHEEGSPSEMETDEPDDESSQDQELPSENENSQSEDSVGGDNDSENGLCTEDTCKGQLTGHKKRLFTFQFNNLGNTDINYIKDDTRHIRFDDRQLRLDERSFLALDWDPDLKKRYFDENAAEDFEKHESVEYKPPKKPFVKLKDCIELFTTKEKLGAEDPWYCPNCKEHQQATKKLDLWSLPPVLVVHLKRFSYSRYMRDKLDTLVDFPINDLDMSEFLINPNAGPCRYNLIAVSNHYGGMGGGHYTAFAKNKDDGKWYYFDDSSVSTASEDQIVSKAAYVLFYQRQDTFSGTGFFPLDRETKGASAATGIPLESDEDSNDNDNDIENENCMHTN
# Summary of the method: as §1
# Chain of USP10 (Q14694 whole entry): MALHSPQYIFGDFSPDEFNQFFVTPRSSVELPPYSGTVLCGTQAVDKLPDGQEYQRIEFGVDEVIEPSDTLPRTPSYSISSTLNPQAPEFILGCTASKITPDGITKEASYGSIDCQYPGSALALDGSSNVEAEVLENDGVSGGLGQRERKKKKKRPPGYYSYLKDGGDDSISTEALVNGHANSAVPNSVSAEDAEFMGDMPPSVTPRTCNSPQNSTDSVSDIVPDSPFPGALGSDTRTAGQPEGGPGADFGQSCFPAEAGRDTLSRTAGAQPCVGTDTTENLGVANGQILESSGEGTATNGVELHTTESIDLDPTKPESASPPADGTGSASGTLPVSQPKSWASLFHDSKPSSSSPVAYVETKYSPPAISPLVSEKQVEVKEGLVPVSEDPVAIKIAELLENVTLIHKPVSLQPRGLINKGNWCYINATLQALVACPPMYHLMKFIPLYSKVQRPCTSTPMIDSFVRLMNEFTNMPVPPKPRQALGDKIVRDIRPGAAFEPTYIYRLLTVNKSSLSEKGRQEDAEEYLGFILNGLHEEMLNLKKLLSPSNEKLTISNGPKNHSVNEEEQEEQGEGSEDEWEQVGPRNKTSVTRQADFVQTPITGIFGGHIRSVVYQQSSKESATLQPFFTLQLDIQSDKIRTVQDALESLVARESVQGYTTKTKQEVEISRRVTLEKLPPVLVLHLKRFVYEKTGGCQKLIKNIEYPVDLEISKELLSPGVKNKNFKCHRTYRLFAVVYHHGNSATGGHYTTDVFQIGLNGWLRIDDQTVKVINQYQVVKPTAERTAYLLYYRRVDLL
# Chain of UCHL1 (P09936 whole entry, looked up): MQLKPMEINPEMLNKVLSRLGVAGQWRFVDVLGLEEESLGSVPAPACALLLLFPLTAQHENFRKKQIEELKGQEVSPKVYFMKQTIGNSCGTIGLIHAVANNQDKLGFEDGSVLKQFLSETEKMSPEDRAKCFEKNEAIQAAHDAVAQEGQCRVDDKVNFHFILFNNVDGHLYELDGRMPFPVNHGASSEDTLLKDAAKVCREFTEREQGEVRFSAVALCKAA
structure (smiles),measurement,setting,value
Cc1cccnc1NC(=O)C1CCN(C(=O)CCl)CC1.Cl,log2 ratio of Biotin-Ahx-Ub-VS probe labelling,OTUD6B,-0.127
same,log2 ratio of Biotin-Ahx-Ub-VS probe labelling,OTUD7B,-0.284
same,log2 ratio of Biotin-Ahx-Ub-VS probe labelling,PRPF8,-0.0508
same,log2 ratio of Biotin-Ahx-Ub-VS probe labelling,PSMD7,-0.189
same,log2 ratio of Biotin-Ahx-Ub-VS probe labelling,UCHL1,-1.33 (active)
same,log2 ratio of Biotin-Ahx-Ub-VS probe labelling,UCHL3,0.088
same,log2 ratio of Biotin-Ahx-Ub-VS probe labelling,UCHL5,-0.328
same,log2 ratio of Biotin-Ahx-Ub-VS probe labelling,USP10,-0.146
same,log2 ratio of Biotin-Ahx-Ub-VS probe labelling,USP15,-0.24
